The full ranking holds about 24,000 sequences; the median of “enrichment r” is about 0.99, and the highest 2% start at about 3.7. A selection follows.
T1: UNK ZnF1-3 (human, UniProt Q9C0B0 31-174)
T1 sequence: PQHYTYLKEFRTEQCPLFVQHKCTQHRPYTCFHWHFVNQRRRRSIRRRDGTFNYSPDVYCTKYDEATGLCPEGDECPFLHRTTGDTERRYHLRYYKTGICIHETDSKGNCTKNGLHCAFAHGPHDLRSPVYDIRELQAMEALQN

B1: chr6:117881578:117881579:-_ENSG00000047932_ENST00000052569|hu_hu|motif|central (ssRNA)
RNA: GGGAGUUCUACAGUCCGACGAUCUUUAAUGUAGAAGAUGCCAUCUUUAUUUACAGGCUAAUAAAAAAAUAUUAAACUCAACGGGAUAUAAUACAUUAUCAUAAAUGCAAUAGAUUUGAGGCCAACCAUAAGUGUAAGACUGGACAACAGAGGAUUGAGCAUCA
B2: chr3:144353948:144353949:-_ENSMUSG00000037062_ENSMUST00000163279|mus_hu|FALSE|FALSE (ssRNA)
RNA: GGGAGUUCUACAGUCCGACGAUCACCAAACAACUCUGAAAAUAACCCAUCAAAACAUAAUAUUAAAAUCAUUUGAUUUCUGUUGGAAAACCAGGUAAACAUAGUUUAAAUGCGUUUUUGUCUAUGAAAGCAUUCAGAAAAUUCCAACAGAGGAUUGAGCAUCA
B3: chr7:134094464:134094465:+_ENSMUSG00000030683_ENSMUST00000106335|mus_hu|FALSE|FALSE (ssRNA)
RNA: GGGAGUUCUACAGUCCGACGAUCCUCCGUCUCCGUUUAUCUUUCCCUUUAAUUGUUUUUUUUUUUUUUUUUUUUUUCCUCGUAGGAGUCAGCAAAGAAAGACAAUUUCUCUGCCCCUUGGGAUGGAGGGGCAGAAUUGGGCUACAACAGAGGAUUGAGCAUCA
B4: chr19:3980662:3980663:-_ENSG00000167658_ENST00000309311|hu_mus|FALSE|FALSE (ssRNA)
RNA: GGGAGUUCUACAGUCCGACGAUCGAACACUCUACCAAAGGCAUAGAAGCGGCCUUUGUCAGAGGUUGGCACCAUCUUGGAAAUGUACAUCAUAAGUGGGCCUUUGGGGUCGCAGCUCUUAAUACCCAUGGCGGCCUCAUCGUCCAACAGAGGAUUGAGCAUCA
B5: chr16:45382771:45382772:-_ENSMUSG00000022661_ENSMUST00000163230|mus_mus|motif|central (ssRNA)
RNA: GGGAGUUCUACAGUCCGACGAUCGAGAGUGUUAUUGUGGGCCCAAUGGAUAGGGAGAGCAUGCUUUUGUAAAGAUGUGAACGGCUCACUAAGACUAACAAUAUUGCCUAAGUGCUAUAAAAAUAAGUUAAAUGGACACAUUACCAACAGAGGAUUGAGCAUCA
B6: chr6:44218825:44218826:+_ENSG00000096384_ENST00000371646|hu_hu|FALSE|FALSE (ssRNA)
RNA: GGGAGUUCUACAGUCCGACGAUCGUUGUUCUUUUUCUUCUUGUUCUCAAAAAGGUCAAAGGGAGCCCGACGAGGAAUAAAUAGCAAUGCCCUGAAUUCCAACUGACCUUCUACAGAAAAGUGCUUGACUGCCAAGUGGUCUUCCAACAGAGGAUUGAGCAUCA
B7: chr10:115881139:115881140:-_ENSG00000165813_ENST00000369287|hu_hu|motif|central (ssRNA)
RNA: GGGAGUUCUACAGUCCGACGAUCAUAAAAAUAUUUUCACCAGGGUAGCAUAUAUAACAACAUUUACAUUAUUAAGGAUUCGGUUUUUUUCUUUUACUGAUAAAUCUUGGUUUAAAUUUGCAUGUAACAAUUUUUAGAAAAUAACAACAGAGGAUUGAGCAUCA
B8: chr4:62795864:62795865:+_ENSMUSG00000028358_ENSMUST00000107415|mus_hu|motif|central (ssRNA)
RNA: GGGAGUUCUACAGUCCGACGAUCCAGAGUCUAAAUCAAAUCUGAAGAAACAAAAUGAACCCCCAAACAAGGUAAAAAUUGCGGAAAUGUUAGGGAGAGAAAUUAUUAGGGAGUGGAGACAGUAUCUAUACUUCUCUGAAAAAUCAACAGAGGAUUGAGCAUCA
B9: chr1:44133529:44133530:+_ENSG00000066135_ENST00000372396|hu_hu|FALSE|FALSE (ssRNA)
RNA: GGGAGUUCUACAGUCCGACGAUCAAACUCAGCUGCUUCUGGCGUGGGCAGAGUAUGGUCAAUAACUGUGUUGUCCUUCCCAGCUUUCCAAAGUUUGUACCUUUCUGGCUGGAACUUUCUCACAAACACAUCCAUGGAGAUCUUCAACAGAGGAUUGAGCAUCA
B10: chr7:149068622:149068623:-_ENSMUSG00000025139_ENSMUST00000001950|mus_hu|mus_mus_mus_hu_False|28_108 (ssRNA)
RNA: GGGAGUUCUACAGUCCGACGAUCGUGCAGGUACUGAGUGUGGCUUGUGGUCUGUCCUGGGUUAGAGUUGUUAAUAUCACGGAACAUACCAUCUAGAACGUUCCAGUCUGCCUGACUACCUUCAUUCCCAAUGGAGAAGAAAUCCAACAGAGGAUUGAGCAUCA
B11: chr12:111867003:111867004:+_ENSMUSG00000018707_ENSMUST00000018851|mus_hu|FALSE|FALSE (ssRNA)
RNA: GGGAGUUCUACAGUCCGACGAUCCACCAGCAUAUUUAUCUUCAUGUAACCUUUCAGAAGCCUCUGAACAAACUCAUAGGACGCAUACUGUCGCAACCGGGCAGGGAAGCUUUUCAGCUGGUUCAGGAGGGCAUCCAAAUUUUGCAACAGAGGAUUGAGCAUCA
B12: chr18:32579733:32579734:+_ENSMUSG00000024381_ENSMUST00000025239|mus_mus|motif|central (ssRNA)
RNA: GGGAGUUCUACAGUCCGACGAUCUUUAUGGAAGUUUUCCUCCAGACCCGCGAUGCUCUGGAACGUGUUGACAUAGAAACCGGCACGGCUGUUCCACAGGGAUGGCAGCUCCUCCUGCAGAUCCACGUUCAUCUCCUCGAACACCAACAGAGGAUUGAGCAUCA
B13: chr8:27055589:27055590:-_ENSMUSG00000037260_ENSMUST00000037609|mus_hu|FALSE|FALSE (ssRNA)
RNA: GGGAGUUCUACAGUCCGACGAUCUUCCCUUUAACAAAGGCUGCUUCAGUCCUCCCUGCAGGCCUACUAGAGUCUUCCAGCAGCACAUCUCAGUGGGAGCCAUCAGAUUUUCCAAAAAAUCUUCUUUCUAUAGAGGAUGUAGGCCAACAGAGGAUUGAGCAUCA
B14: chr16:94690093:94690094:+_ENSMUSG00000040785_ENSMUST00000117648|mus_hu|mus_mus_mus_hu_True|28_38 (ssRNA)
RNA: GGGAGUUCUACAGUCCGACGAUCGGGCUGGGAUGACGGACACACAGCCUCGAUUCCAGGGGGAAAAAGUCUUAGUCGAUACUAAUUAAAAAGUGUUUUUAUAAUUGAUUACCAAAAUUACAUCUAUAAAAGAUGAAAAGCAAACAACAGAGGAUUGAGCAUCA
B15: chr12:16048344:16048345:+_ENSG00000023734_ENST00000419869|hu_hu|hu_hu_hu_mus_True|18_18 (ssRNA)
RNA: GGGAGUUCUACAGUCCGACGAUCAGAUCGUCCAUAAGUAAUAACCAAAAUCUCUCCUUCAGGAAUAUACUCCAUGCUGCUAACAGACAUAUUAAAAUUCAGAGAUUUCACUUCUGUCAUAGUAGCAUGAUCCCAGAGCCGAACCAACAGAGGAUUGAGCAUCA
B16: chr5:134191040:134191041:+_ENSG00000181904_ENST00000394976|hu_hu|motif|central (ssRNA)
RNA: GGGAGUUCUACAGUCCGACGAUCAAAAGCAGCAGUGCCACAGCCAUAACCAAGAUCGGCAAGACGGGAUAGAGCUUUAAUGCGGCCUGGAGGUCUGCCUGGGCUGACUUUGUAUCCCGCAGCUUUAGUUGUCCCCAAAGGUCUCAACAGAGGAUUGAGCAUCA
B17: chr9:74905015:74905016:+_ENSMUSG00000007656_ENSMUST00000169492|mus_hu|FALSE|FALSE (ssRNA)
RNA: GGGAGUUCUACAGUCCGACGAUCUGUGUUUGAAAUAUGUGACCUUUCUUCUAACUUGUGGUCUUAAACUUCUGUUUUACAAAAUCCAAAAGGUAAAUACAGAAGAAAUCAAUACAAUAGAGAUUAUAUUAAAUAAGAGUAACACAACAGAGGAUUGAGCAUCA
B18: chr22:32879901:32879902:+_ENSG00000100225_ENST00000397426|hu_mus|hu_hu_hu_mus_False|8_18 (ssRNA)
RNA: GGGAGUUCUACAGUCCGACGAUCCUCUUCCAUACUCAUGGCAUCCUGAAUUGACUCAGCUUCAACAUUUUGACUAGGCCCUUCCAUACUGUCAUCAGUCCAGGCAUCAAAUGGGGUUGCCUGUCCUUGGAAUGAAUCAGUCCCCAACAGAGGAUUGAGCAUCA
B19: chr6:50805741:50805742:+_ENSG00000008196_ENST00000393655|hu_hu|FALSE|FALSE (ssRNA)
RNA: GGGAGUUCUACAGUCCGACGAUCCAGGGAGGUGAGUAACGUGACAUUUGCUGCUUUGCGCCUGCCCGCGGGUAAAUUCAAACCGAUUUUUUCUAGCCUUUCUCGCAAAGAUCUCCCCCCAUUUUUCGAUUUGGCUCUUCUGAGCAACAGAGGAUUGAGCAUCA
B20: chr7:99593380:99593381:+_ENSMUSG00000052572_ENSMUST00000098308|mus_hu|FALSE|FALSE (ssRNA)
RNA: GGGAGUUCUACAGUCCGACGAUCGGUGAGGAGGCUCUCAUCUCAUCUCUUGGGCAGAAAGCCCGUCAGAGGUUCAUCCCUACACCUGGCACUUUGAGCAAACCAAAGCCUUCCUUCAUACUGCAAUGUCUUUUCUGUCCCACCCAACAGAGGAUUGAGCAUCA
B21: 73047273_73096420_338_5pUTR_ENSG00000163605_ENST00000295862|human|control|control (ssRNA)
RNA: GGGAGUUCUACAGUCCGACGAUCGGCUCAGGAGCUGAAGUUCUGAAAUCAUCCAUCACUUUCUCCAGUUUGAAAAUAAAAUAGCCUUUAAAUUGGGACCACUGAAUCAUUGUUUCUCCAGUCUUGGCUACAUGACAAAGAAACCAACAGAGGAUUGAGCAUCA
B22: chr3:179287964:179287965:+_ENSG00000136518_ENST00000429709|hu_hu|hu_hu_hu_mus_True|28_38 (ssRNA)
RNA: GGGAGUUCUACAGUCCGACGAUCCUUGAGUGGUGAGAUGGCCUCCAUGUUCUCCCUGGGCACGCGGAGGGCAUUGGUGUCUAUGUAGUAGGUGGGCCCGCCUUGUUUGCCUUUAUCACCAUCAAUCUCCAUCAUUGUACUUCCCAACAGAGGAUUGAGCAUCA

These binders were tested against T1, UNK ZnF1-3 (assay: nsRBNS (natural sequence RNA bind-n-seq); RBNS binding buffer (assumed for nsRBNS): 25 mM Tris pH 7.5, 150 mM KCl, 3 mM MgCl2, 0.01% Triton X-100, 500 ug/ml BSA, 20 U/ml SUPERase-In, 4 C; UNK is unkempt and MSI1 is Musashi-1; names of the RNAs are library labels; protein concentration not given here; high values mean tight binding).

Row | Binder | binding signal [enrichment R]
1 | B1 | 1.5
2 | B2 | 0.744
3 | B3 | 1.16
4 | B4 | 1.18
5 | B5 | 2.47
6 | B6 | 0.931
7 | B7 | 2.85
8 | B8 | 1.32
9 | B9 | 0.628
10 | B10 | 0.859
11 | B11 | 1.13
12 | B12 | 0.625
13 | B13 | 1.28
14 | B14 | 1.26
15 | B15 | 0.977
16 | B16 | 1.39
17 | B17 | 2.28
18 | B18 | 1
19 | B19 | 1.13
20 | B20 | 1.29
21 | B21 | 1.25
22 | B22 | 0.581
